Screening results deposited in PubChem BioAssay by Broad Institute.
Hits are enriched below; roughly 3.1% of the tested compounds scored in any of these assays.
dFosB activator: enhances mouse delta FosB homodimer DNA binding; AID 493131; P13346; activation, % at 25 µM; 340,000 tested, 0.99% active; purified delta FosB, TAMRA-CDK5 oligo fluorescence polarization; percent of positive-control signal above neutral wells;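 active means mean activation above about 17%, with every replicate also reaching it, limit read from the data, passing the limit was not always enough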
AF4-AF9 inh: MLL-AF4/AF9 protein interaction inhibition. P42568. AlphaScreen, biotin-AF4 peptide binding to FLAG-AF9. inhibition, % at 10 µM. 350,000 tested, 0.47% active. AID 651704;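 active means every replicate reaching a set inhibition limit, whatever the replicate mean, cut at about 25% in these data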
Target sequence (P42568 whole entry, looked up): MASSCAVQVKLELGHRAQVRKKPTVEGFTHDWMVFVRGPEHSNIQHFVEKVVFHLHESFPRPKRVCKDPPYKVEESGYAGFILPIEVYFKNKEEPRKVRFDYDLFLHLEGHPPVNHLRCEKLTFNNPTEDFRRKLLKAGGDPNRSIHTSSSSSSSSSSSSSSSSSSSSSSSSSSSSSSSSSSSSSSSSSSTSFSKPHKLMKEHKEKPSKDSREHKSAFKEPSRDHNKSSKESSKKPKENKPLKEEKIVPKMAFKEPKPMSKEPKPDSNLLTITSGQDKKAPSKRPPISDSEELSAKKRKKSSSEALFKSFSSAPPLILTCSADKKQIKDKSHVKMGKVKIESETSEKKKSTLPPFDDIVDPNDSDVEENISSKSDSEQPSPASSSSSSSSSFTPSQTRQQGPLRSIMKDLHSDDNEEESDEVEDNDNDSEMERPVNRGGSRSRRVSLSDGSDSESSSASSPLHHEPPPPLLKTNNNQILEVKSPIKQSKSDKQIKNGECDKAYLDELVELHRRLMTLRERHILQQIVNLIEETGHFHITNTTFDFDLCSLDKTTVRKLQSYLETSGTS
DENV2 CPE rescue: inhibitors of DENV2 cytopathic effect; DENV2-infected cells, cytopathic effect rescue, plate reader; CPE inhibition, % at 9.99 µM; 350,000 tested, 1.7% active; AID 651640; in the data active means CPE inhibition above about 20%, passing the limit was not always enough; tested in BHK-21 cells
RAD52 inh: blocks human RAD52 DNA annealing; P43351; 360,000 tested, 0.46% active; inhibition, % at 18.7 µM; AID 651710; recombinant RAD52 DNA annealing, FRET fluorescence;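 active means every replicate showing at least 50% inhibition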
INS-1E GSIS act: primary screen for activators of insulin secretion dependent on glucose, INS-1E cells, GLuc reporter luminescence; activation, % at 16.6 µM; 370,000 tested, 0.61% active; INS-1E GLuc reporter insulin secretion, 2-3 h;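 active means lowest replicate activation of at least 40%, so every replicate reaches that level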
RAD54 inh: blocks human RAD54 Holliday junction branch migration; Q92698; FAM/BHQ fluorescence; inhibition, % at 10.4 µM; 360,000 tested, 0.14% active; AID 602329;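 active means mean normalized replicate activity at least 40 and at least half of replicates scoring 40 or more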;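 further: inhibitors cause a drop in the FAM fluorescence signal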
Numbers stand for hits; 0 = inactive; ? = inconclusive; - = not tested or not shown; ! = a repeat was not active.

SMILES	dFosB activator	AF4-AF9 inh	DENV2 CPE rescue	RAD52 inh	INS-1E GSIS act	RAD54 inh
C/C=C/c1ccc([C@H]2[C@@H](CO)N(Cc3ccccn3)[C@H]2CNC(=O)CC)cc1	-	-	-	-	0	0
COc1ccc(NC(=O)Nc2ccc3c(c2)C(=O)N([C@@H](C)CO)C[C@@H](C)[C@H](CN(C)C(=O)C2CCCCC2)OCCCC[C@@H](C)O3)cc1	-	0	21.8	0	0	0
CNC[C@@H]1OCCCC[C@@H](C)Oc2ccc(NC(=O)c3ccccc3)cc2C(=O)N([C@@H](C)CO)C[C@H]1C	-	-	-	-	0	-
COc1ccc(CN(C)C[C@@H]2Oc3ccc(NC(=O)Nc4c(C)noc4C)cc3CC(=O)N([C@H](C)CO)C[C@@H]2C)cc1	-	0	40.8	0	0	-
O=C(c1ccc(F)cc1)N1C[C@@H]2N[C@H](C1)C2c1ccc(-c2ccc(F)cc2)cc1 (stereo partly specified)	-	0	0	50.1	0	-
O=C(N[C@@H]1CC[C@H](CCNC(=O)C2CCCCC2)O[C@@H]1CO)c1ccccn1	-	0	149	0	0	0
Cc1ccc2c(c1)c1c(n2CC(O)CNC2CCCC2)CCCC1 (stereo unspecified)	0	-	27	0	0	0
C[C@H](CO)N1C[C@H](C)[C@@H](CN(C)Cc2ccncc2)Oc2cc(C#CC3CC3)ccc2S1(=O)=O	-	0	0	0	0	0
COc1ccc(C(=O)C2CCCN(Cc3cccn3-c3nccs3)C2)cc1OC (stereo unspecified)	0	0	0	0	80.8	0
O=C(Cn1cnc([N+](=O)[O-])c1)c1ccc(Cl)cc1	0	0	0	0	0	0
COc1cc2c(cc1OC)C(CSc1ccccc1C(=O)O)=NC(C)(C)C2	0	0	0	0	40.8	-
CCCCCCCCCCCCCCCC[n+]1ccc(/C=N/O)cc1	38	0	0	88	47	-
Cc1noc(C)c1NC(=O)N(C)C[C@@H]1Oc2ccc(NC(=O)Nc3ccccc3)cc2CC(=O)N([C@@H](C)CO)C[C@H]1C	-	0	0	0	0	0
C[C@@H]1CN([C@H](C)CO)C(=O)Cc2cc(NC(=O)CCCCCC(=O)Nc3ccccc3N)ccc2O[C@@H]1CN(C)S(C)(=O)=O	-	0	91	0	0	0
C/C=C/c1ccc2c(c1)O[C@@H](CN(C)C(=O)COC)[C@H](C)CN([C@H](C)CO)S2(=O)=O	-	0	0	0	0	0
CN(C)C(=O)[C@@H]1[C@@H](CO)[C@@H]2Cn3c(ccc(-c4cncnc4)c3=O)[C@@H]2N1Cc1cc(F)ccc1F	-	0	0	0	0	0
CCNc1nc(CC)nc2c1oc1ccccc12	0	-	-	-	81.3	-
O=C(NCCc1ccccc1)c1cc(-c2ccccc2)c(N2CCOCC2)s1	0	0	0	0	0	0
O=C(NC1CCCC1)[C@@H]1N[C@@H]2c3ccc(-c4cccc(F)c4)c(=O)n3C[C@@H]2[C@H]1CO	-	0	?	0	0	-
O=C1C=C(c2ccc3c(c2)OCO3)C[C@@H](c2ccc3c(c2)OCO3)C1	0	0	?	0	0	0
O=C(C[C@H]1CC[C@@H]2[C@H](COC[C@H](O)CN2C(=O)C2CCCC2)O1)NCc1ccncc1	-	0	30.3	0	0	0
C/C=C/c1ccc([C@H]2[C@@H](CO)N3CCCCN(S(=O)(=O)c4ccccc4)C[C@@H]23)cc1	-	0	115	0	0	0
Cc1noc(C)c1S(=O)(=O)Nc1ccc2c(c1)CC(=O)N([C@H](C)CO)C[C@@H](C)[C@@H](CN(C)C(=O)Nc1ccc3c(c1)OCO3)O2	-	-	?	-	0	0
COc1ccc(CN(C)C[C@@H]2OCCCC[C@H](C)Oc3ccc(NC(=O)NC(C)C)cc3C(=O)N([C@@H](C)CO)C[C@@H]2C)cc1	-	0	?	0	0	0
O=c1cc(-c2cccc(Br)c2)nc(-c2ccccc2F)o1	0	-	-	-	46.4	-
SMILES	dFosB activator	AF4-AF9 inh	DENV2 CPE rescue	RAD52 inh	INS-1E GSIS act	RAD54 inh
CCCCN(C=O)c1c(CC)nc2ccc(C(=O)N3CCN(C(C)=O)CC3)cn12	-	0	0	0	0	0
Cn1cnc(S(=O)(=O)N[C@@H]2CC[C@@H](CC(=O)N3CCN(c4ccccc4)CC3)O[C@H]2CO)c1	-	0	0	0	0	0
CN(C(=O)c1ccc(C#N)cc1)c1nnc(-c2cnccn2)s1	0	-	0	0	46	0
CC(=O)Nc1ccc(NC(=O)C(C)OC(=O)c2ccccc2Sc2ccccc2C#N)cc1 (stereo unspecified)	0	96	0	0	0	0
C/C(=N/NC(=O)c1ccc(Br)s1)c1ccncc1	0	0	?	0	50	0
COCC(=O)N1C[C@@H]2[C@H](c3ccccc31)[C@H](CO)N2C(=O)C1CCCCC1	-	-	-	0	0	0
CCCC(=O)Nc1ccc2c(c1)C(=O)N(C)C[C@H](OC)[C@H](C)CN(CC1CCCC1)[C@H](C)CO2	-	0	0	0	0	0
O=C(COc1ccccc1Cl)NCc1ccccc1	0	0	0	0	0	0
Cc1ccc(S(=O)(=O)N2CCOCC2)cc1NC(=O)CN(C)CC(=O)Nc1cccc(F)c1	-	0	82.7	0	0	0
COCCNC(=O)C[C@H]1C=C[C@H](NS(=O)(=O)c2ccc(C)cc2)[C@H](CO)O1	-	0	0	0	0	0
COc1ccccc1NC(=O)N1CC[C@H]2[C@@H]1c1cc(C#Cc3ccc(F)cc3)ccc1N(C)[C@H]2CO	-	0	34.2	74.4	0	0
O=C(C1CC1)N1CC[C@@H]2[C@H](CO)Nc3ccc(C#Cc4ccccc4F)cc3[C@@H]21	-	-	0	-	0	0
COc1cccc(-c2ccc(C3[C@H]4CNC[C@@H]3N4Cc3cc(F)ccc3F)cc2)c1 (stereo partly specified)	-	0	0	54.2!	0	-
CCc1nnc2n1N=C(c1ccc(OC)cc1)CS2	0	-	-	-	-	0
CCN1[C@H](C(=O)NCCCN(C)C)[C@@H](CO)[C@@H]2Cn3c(ccc(-c4cccc(F)c4)c3=O)[C@@H]21	-	0	80.5	0	0	-
CCCCC(=O)Nc1ccc(C(=O)NNC(=O)c2ccc(C)c(Br)c2)cc1	0	-	-	-	63.8	0
COC(=O)[C@@]1(CCS(=O)(=O)c2ccccc2)N=C(c2ccc(OCCCO)cc2)O[C@H]1c1ccccc1CN=[N+]=[N-]	-	0	21.6	0	-	0
C[C@H](CO)N1C[C@H](C)[C@@H](CN(C)C)Oc2ncc(C3=CCCC3)cc2C1=O	-	0	0	0	0	0
C[C@H]1CN([C@@H](C)CO)S(=O)(=O)c2ccc(/C=C/c3ccccc3)cc2O[C@H]1CN(C)CC1CC1	-	29	0	0	0	0
C[C@H](CO)N1C[C@H](C)[C@H](CN(C)S(=O)(=O)c2ccc(F)cc2)Oc2cc(C#Cc3ccncc3)ccc2S1(=O)=O	-	0	0	0	0	0
